Several values for one entry are separate records, joined by “and”; a condition that tells them apart may be missing. Identical values can stand only once. In all, about 5,500 compounds went through this assay and about 2,000 (36%) were called active. Inconclusive results (about 18%) are left out. No stated cut-off is given here; in the data, active means normalized growth mostly below about 0.91 (no sharp cut-off); inconclusive means no clear call, values can overlap the other calls; inactive means mostly above about 0.92. Some of the results follow.
Assay: chemical genetic growth profiling, strain panel (AID 1159580);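 further: tested at 20 µM; growth read once vehicle control cultures reached saturation at 30 °C; 1 = growth at the plate median or of vehicle wells; lower values mean less growth of the strain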
Conditions: S. cerevisiae deletion strains, growth OD

Measured: normalized growth

CCCc1nc(C(C)(C)O)c(C(=O)OCc2oc(=O)oc2C)n1Cc1ccc(-c2ccccc2-c2nn[nH]n2)cc1
inactive: locus YAL013W, strain DEP1, hits give low values 0.99 | locus YAL021C, strain ccr4, hits give low values 0.976 | locus YAL026C, strain drs2, hits give low values 0.966 | locus YAL030W, strain snc1, hits give low values 0.955 | locus YBL061C, strain skt5, hits give low values 0.979 | locus YBR009C, strain hhf1, hits give low values 1 | locus YBR021W, strain FUR4, hits give low values 0.987 | locus YBR023C, strain chs3, hits give low values 0.961 | locus YBR171W, strain sec66, hits give low values 0.957 | locus YBR229C, strain ROT2, hits give low values 0.989 | locus YBR231C, strain swc5, hits give low values 0.974 | locus YBR279W, strain paf1, hits give low values 0.973 | locus YCL011C, strain gbp2, hits give low values 0.945 | locus YCL016C, strain dcc1, hits give low values 0.994 | locus YCL029C, strain bik1, hits give low values 0.982 | locus YCL069W, strain vba3, hits give low values 0.987 | locus YCR088W, strain abp1, hits give low values 0.977 | locus YDL005C, strain med2, hits give low values 0.983 | locus YDL035C, strain GPR1, hits give low values 1 | locus YDL040C, strain nat1, hits give low values 0.976 | locus YDL074C, strain BRE1, hits give low values 1.01 | locus YDL101C, strain DUN1, hits give low values 0.991 | locus YDL134C, strain PPH21, hits give low values 0.986 | locus YDL185W, strain tfp1, hits give low values 0.983 | locus YDL192W, strain arf1, hits give low values 0.985 | locus YDR001C, strain nth1, hits give low values 0.945 | locus YDR069C, strain doa4, hits give low values 0.956 | locus YDR101C, strain arx1, hits give low values 0.994 | locus YDR137W, strain rgp1, hits give low values 0.943 | locus YDR150W, strain NUM1, hits give low values 1 | locus YDR159W, strain sac3, hits give low values 0.933 | locus YDR162C, strain NBP2, hits give low values 1 | locus YDR195W, strain ref2 0.922 | locus YDR297W, strain sur2, hits give low values 0.981 | locus YDR318W, strain mcm21, hits give low values 0.994 | locus YDR334W, strain swr1, hits give low values 0.945 | locus YDR335W, strain msn5, hits give low values 0.952 | locus YDR388W, hits give low values 0.987 | locus YDR392W, strain spt3, hits give low values 1.02 | locus YDR502C, strain sam2, hits give low values 0.986 | locus YEL003W, strain gim4, hits give low values 0.972 | locus YEL037C, strain rad23, hits give low values 0.968 | locus YEL061C, strain CIN8 (second series), hits give low values 0.955 | locus YEL061C, strain CIN8, hits give low values 1.01 | locus YER015W, strain faa2, hits give low values 0.99 | locus YER016W, strain bim1, hits give low values 0.967 | locus YER110C, hits give low values 0.985 | locus YER111C, strain swi4, hits give low values 0.965 | locus YER155C, strain BEM2 (second series), hits give low values 0.906 | locus YER155C, strain BEM2, hits give low values 1.02 | locus YER167W, strain BCK2, hits give low values 0.99 | locus YFR010W, strain ubp6, hits give low values 0.967 | locus YGL078C, strain dbp3, hits give low values 0.99 | locus YGL086W, strain mad1, hits give low values 0.986 | locus YGL167C, strain pmr1, hits give low values 0.957 | locus YGL173C, strain kem1, hits give low values 0.985 | locus YGL227W, strain vid30, hits give low values 0.96 | locus YGL240W, strain doc1, hits give low values 0.949 | locus YGL248W, strain PDE1, hits give low values 0.99 | locus YGL253W, strain hxk2, hits give low values 0.962 | locus YGR078C, strain PAC10, hits give low values 1.02 | locus YGR135W, strain pre9, hits give low values 0.995 | locus YGR229C, strain SMI1, hits give low values 1 | locus YGR252W, strain gcn5, hits give low values 1.02 | locus YHR013C, strain ard1, hits give low values 0.978 | locus YHR027C, strain rpn1, hits give low values 0.973 | locus YHR030C, strain SLT2, hits give low values 0.99 and 0.967 | locus YHR079C, strain IRE1 (second series), hits give low values 0.984 | locus YHR079C, strain IRE1, hits give low values 0.954 | locus YHR094C, strain hxt1, hits give low values 0.989 | locus YHR129C, strain ARP1, hits give low values 0.987 | locus YHR142W, strain chs7, hits give low values 1 | locus YHR200W, strain rpn10, hits give low values 0.981 | locus YIL066C, strain RNR3, hits give low values 0.994 | locus YIL073C, strain SPO22, hits give low values 1.02 | locus YIL125W, strain kgd1, hits give low values 0.989 | locus YIR030C, strain dcg1, hits give low values 0.982 | locus YJL092W, strain hpr5, hits give low values 0.982 | locus YJL095W, strain BCK1 (second series), hits give low values 0.973 | locus YJL095W, strain BCK1, hits give low values 0.987 and 0.988 | locus YJL115W, strain asf1, hits give low values 0.967 | locus YJL129C, strain trk1, hits give low values 0.965 | locus YJL134W, strain LCB3, hits give low values 0.994 | locus YJL154C, strain vps35, hits give low values 0.966 | locus YJL164C, strain tpk1, hits give low values 0.996 | locus YJL166W, strain qcr8, hits give low values 0.966 | locus YJL168C, strain set2, hits give low values 0.997 | locus YJL187C, strain SWE1 (second series), hits give low values 0.987 | locus YJR043C, strain POL32, hits give low values 0.997 | locus YJR066W, strain TOR1, hits give low values 0.931 | locus YJR075W, strain HOC1, hits give low values 1.01
